# The whole screen tested about 350,000 compounds, of which about 31,000 (8.9%) were called active. Roughly 15% stayed inconclusive and do not appear here. The entries come from a sample that favours actives as a whole. A number with no mark means an inactive call. The call rests on the fitted dose curve; in most records, active means well fitted inhibition curve with a large enough effect; inconclusive means small, poorly fitted or top-dose-only effect; inactive means no such curve, though single readings can be large or run the other way.
# Target: Histone-lysine N-methyltransferase EHMT2 (Homo sapiens) (UniProt Q96KQ7)
# Test: qHTS Assay for Inhibitors of Histone Lysine Methyltransferase G9a; further: nearly all actives have a fitted effect of over 75% in size
# Conditions: G9a H3K9 monomethylation, AlphaScreen, 2 h; series mostly up to 59 µM; activity, negative = inhibition: at the top concentration
# Summary of the method: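 Chemiluminescent proximity detection of H3K9 monomethylation, read after 10 min bead incubation in the dark. Reaction: 20 nM G9a, 500 nM biotin-H3K9 peptide, 20 uM SAM cofactor, 2 h, room temperature, following 15 min enzyme-compound preincubation.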
# On the % scale 0 is the no-effect control and ±100 the full control effect; potency means the concentration at half of the fitted maximal effect.
# Sequence of Histone-lysine N-methyltransferase EHMT2 (Homo sapiens) (Q96KQ7 913-1193 limits assumed): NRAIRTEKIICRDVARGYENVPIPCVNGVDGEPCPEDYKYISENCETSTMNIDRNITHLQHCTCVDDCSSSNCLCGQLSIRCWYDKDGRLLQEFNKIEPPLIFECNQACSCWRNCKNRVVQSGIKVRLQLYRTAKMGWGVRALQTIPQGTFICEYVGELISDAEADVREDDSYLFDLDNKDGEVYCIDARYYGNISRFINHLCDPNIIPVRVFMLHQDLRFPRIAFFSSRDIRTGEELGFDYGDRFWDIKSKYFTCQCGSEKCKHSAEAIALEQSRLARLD
SMILES,"activity, negative = inhibition",Potency
O=S(=O)([N-]c1nc2ccccc2nc1-[n+]1ccc(Cc2ccccc2)cc1)c1ccc(Br)s1,,11.2 µM (active)
O=C(COC(=O)c1ccccn1)NNC(=O)c1ccc([N+](=O)[O-])cc1,6.96% [at 102 µM],
NC(=O)C1CCN(C(=O)c2cn(-c3ccccc3)nc2-c2cccnc2)CC1,1.41% [at 102 µM],
Cc1ccc2oc(=O)c3cnn(CC(=O)N4CCN(c5cccc(Cl)c5)CC4)c3c2c1,-0.798%,
CCc1ccc(S(=O)(=O)Nc2ccc(C)c(NS(C)(=O)=O)c2)cc1,-16.3% [at 102 µM],
COc1ccc(NCc2nnc(SCc3ccccc3)n2-c2ccc(OC)cc2)cc1,,50.1 µM (active)
CCOC(=O)N1CCN(CCC(=O)Nc2cc(OC)ccc2OC)CC1,1.26% [at 102 µM],
COc1ccc(C2NC(=O)N(C)C3=C2C(=O)N(c2ccc(C(=O)O)cc2)C3)cc1 (configuration not stated),-0.267%,
Cc1nn2c(=O)cc(COC(=O)CNC(=O)c3ccc(F)cc3)nc2s1,1.25%,
CCCn1c(=N)c(C(=O)NCc2ccccc2)cc2c(=O)n3cccc(C)c3nc21,0.45%,
O=C(NNC(=O)C1CCC1)c1ccccc1,24.7% [at 12.7 µM],
Cc1cccc(NC(=O)CN2C(=O)c3ccccc3C2=O)c1C,9.63% [at 102 µM],
Cc1ccc(S(=O)(=O)N(CC(=O)NCc2ccco2)c2ccccc2C)cc1,-17.8% [at 102 µM],
CC(=O)Nc1ccc(NC(=O)CSc2nnnn2C2CCCCC2)cc1,-23.7% [at 102 µM],
Cc1ccc(C)c(N2CCN(C(=O)C3CCC(CNS(=O)(=O)c4cccs4)CC3)CC2)c1 (configuration not stated),-7.4%,
Cc1cccc(NC(=O)c2sc3nc(N4CCOCC4)c4c(c3c2N)CCCC4)c1,6.18% [at 0.501 µM],
Cc1cccc(Oc2c([N+](=O)[O-])c(=O)n(C)c3ccccc23)c1,,44.7 µM (active)
Cn1c(SCC(=O)N/N=C/c2ccc(O)c(O)c2)nc2ccccc21,,17.8 µM (active)
CCCCn1c(N)c(N(Cc2ccccc2OC)C(=O)COc2cc(C)ccc2Cl)c(=O)[nH]c1=O,-35.7% [at 102 µM],
COc1ccc(-c2nc(CN3CCN(c4ncccn4)CC3)c(C)o2)cc1C,12.2% [at 102 µM],
O=C(CCNC(=O)c1ccc(Cl)cc1)NC1CCCc2ccccc21 (configuration not stated),15.5% [at 2.33 µM],
CCc1noc(C)c1C(=O)N1CCN(S(=O)(=O)c2cccc(C(F)(F)F)c2)CC1,9.9% [at 12.7 µM],
Cc1cccc(C)c1NC(=O)CSc1nc2c([nH]1)c(=O)n(C)c(=O)n2C,1.79%,
Cc1ccc(C)c(C(=O)COC(=O)Cn2[nH]c(=O)c3ccccc3c2=O)c1,11.2% [at 12.7 µM],
COc1ccc(N2C(=O)C3C(C2=O)C(C(=O)c2ccccc2)N2CCCC32)cc1 (configuration not stated),,10 µM (active)

SMILES,"activity, negative = inhibition",Potency
CC(C)N(Cc1ccccc1)C(=O)COC(=O)c1ccccc1SCC(=O)N1CCCC1,-46.5% [at 0.501 µM],
COc1ccc(C(=O)NCc2ccc(Cl)cc2)cc1S(=O)(=O)N1CCCC1,-2.17% [at 12.7 µM],
CC(C)(C)NC(=O)NCc1ccco1,9.25% [at 102 µM],
COc1ccc(C(=O)N2CCN(c3ncccn3)CC2)cc1S(=O)(=O)N1CCOCC1,10.4% [at 12.7 µM],
COc1ccc(Br)cc1C1CC(=O)Nc2c1c(C)nn2-c1nc(C)cc(C)n1 (configuration not stated),-45.2%,
CC(=O)Nc1cc(C(=O)NCc2ccc(F)cc2)ccc1Sc1ccc(F)cc1,-1.44%,
CCN(CC)CCN(C(=O)c1ccc(N2C(=O)CCC2=O)cc1)c1nc2cc3c(cc2s1)OCO3,,35.5 µM (active)
COc1ccc(CCNC(=O)CCC(=O)NC2CCCCC2)cc1OC,31% [at 102 µM],
CCN(CC)CCCNC(=O)c1c(O)c2cc(F)cc3c2n(c1=O)C(C)CC3 (configuration not stated),-70% [at 102 µM],
CC1(C)Cc2ccccc2-c2[nH]c(=S)[nH]c(=O)c21,,10 µM (active)
COc1ccc(OCC(=O)OCCN(C)C)cc1,-13.2%,
CCOc1ccc(C(=O)NCC(=O)N2CCCCCCC2)cc1OCC,8% [at 0.501 µM],
CCn1cc(C(=O)NCCc2ccccc2)c(=O)c2cc(S(=O)(=O)N3CCCCCC3)ccc21,-10.9%,
COC(=O)C1=C(C)Nc2ncnn2C1c1ccco1 (configuration not stated),3.2% [at 12.7 µM],
COc1ccc(Cn2c(=S)[nH]c3cc(C(=O)NCCCN4CCOCC4)ccc3c2=O)cc1,,10 µM (active)
CC(C)(C)OC(=O)N1CCC(c2c(C(=O)Nc3ccc4c(c3)OCO4)cnn2-c2ccccc2)CC1,-5.36%,
CN(C(=O)c1ccno1)c1nnc(-c2cccnc2)s1,19.5%,
COc1ccc(C(=O)NCC2CCCCC2)cc1S(=O)(=O)N1CCCC1,-36.7% [at 12.7 µM],
COc1ccc2oc(C(=O)N(CC(C)C)C3CCS(=O)(=O)C3)c(C)c2c1 (configuration not stated),7.64% [at 0.501 µM],
O=C(Nc1ccc(C(F)(F)F)cc1)c1cccc(-n2cnnn2)c1,-33%,
CCCCc1ccc(NC(=S)NCCCN2CCOCC2)cc1,31.4% [at 12.7 µM],
CCc1ccc(NS(=O)(=O)c2ccc3[nH]cc(C(=O)NCCc4cccc(C)c4)c(=O)c3c2)cc1,-19.8%,
CS(=O)(=O)c1ccc2nc(NC(=O)CN3CCCCCC3)sc2c1,,17.8 µM (active)
CCOC(=O)c1cc2c(n(-c3ccc(C)cc3)c1=O)CCCC2=O,,17.8 µM (active)
Clc1ccc(C(Cn2ccnc2)OCc2ccsc2Cl)c(Cl)c1 (configuration not stated),-28.9% [at 12.7 µM],

SMILES,"activity, negative = inhibition",Potency
COc1ccc(CNC(=O)Cc2coc3ccc(C(C)C)cc23)cc1,12%,
O=C(COC(=O)c1cc([N+](=O)[O-])ccc1NCc1ccccc1)NC1CCCCC1,-5.06% [at 102 µM],
CSc1ccc(Cl)c(C(=O)OCC(=O)N2CCNC2=O)c1,11.9% [at 12.7 µM],
COc1ccccc1CCNC(=O)c1cccn1-c1nnc(N2CCCCC2)s1,-7.53%,
O=c1[nH]c2ccc(S(=O)(=O)N3CCCC3)cc2[nH]1,2.56% [at 102 µM],
COc1ccc(C2(C)ON(c3ccccc3C(F)(F)F)C2=O)cc1 (configuration not stated),1.68% [at 2.33 µM],
S=c1[nH]nc(COc2ccccc2)n1-c1ccccc1,,2.51 µM (active)
Cc1c(C)c2ccc(OCC(=O)N3CCC(C(=O)O)CC3)c(C)c2oc1=O,-7.73% [at 102 µM],
CCOC(=O)c1c(C)[nH]c(C)c1S(=O)(=O)NCC(=O)NCc1cccc(C)c1,7.2%,
CCN(CC)c1ccc2c(Nc3ccccc3)c(C=O)c(=O)oc2c1,8.21% [at 102 µM],
O=C(OCC(=O)N1CCN(C(=O)c2ccco2)CC1)c1ccc(Cl)c(Cl)c1,16.1% [at 12.7 µM],
CCCc1[nH]nc2c1C(c1ccc(Br)s1)C(C#N)=C(N)O2 (configuration not stated),,50.1 µM (active)
CCC(CC)COC(=O)C1=C(C)NC(=O)NC1c1ccc([N+](=O)[O-])cc1 (configuration not stated),24.1% [at 102 µM],
Cc1ccc(C(=O)NNC(=O)c2ccc3c(c2)OCCO3)cc1,8.51% [at 2.33 µM],
O=C(Nc1ccc(S(=O)(=O)N2CCCCCC2)cc1)c1c(F)cccc1F,-5.59% [at 12.7 µM],
CC(=O)NC1(c2cccc(F)c2)CCN(CC(=O)NC(C)C)CC1,-5.2% [at 12.7 µM],
O=C1N(Cc2ccccc2)c2ccc(Cl)cc2C1(O)c1c[nH]c2ccccc12 (configuration not stated),-32.9%,
CCc1ccc2nc3sc(C(=O)Nc4nnc(CC)s4)c(N)c3cc2c1,-8.03% [at 12.7 µM],
Cc1cc([N+](=O)[O-])ccc1NC1CCCC1,-0.358%,
O=C(CCS(=O)(=O)c1cc(Br)cc2c1N(C(=O)C1CC1)CC2)Nc1ccc(C(F)(F)F)cc1,-24.3%,
C#CCOc1ccc(/C=C2/C(=O)ON=C2C)cc1OCC,,39.8 µM (active)
COc1ccccc1NC(=O)CC(NCCN(C)C)C(=O)O (configuration not stated),17.5% [at 102 µM],
Cc1cc(C)cc(NC(=O)Cn2c(=O)c3ccccc3n3nncc23)c1,6%,
Cc1ccc(C2Nc3cccc4cccc(c34)N2)cc1,,10 µM (active)
CC(=O)c1ccc(N2CCN(C3C(=O)c4ccccc4N3C(C)=O)CC2)cc1 (configuration not stated),-31.2%,

SMILES,"activity, negative = inhibition",Potency
COc1cc(NC(=O)c2cccnc2SC)cc(OC)c1,1.95% [at 102 µM],
Cc1cccc(C)c1NC(=O)CNC(=O)c1c(C)nn(-c2ccccc2)c1C,1.23% [at 102 µM],
Cc1cccc(-n2ncc(Cl)c(Cl)c2=O)c1,-6.01% [at 102 µM],
Cc1cc(C(F)(F)F)n2ncc(-c3ccccc3)c2n1,-32.2%,
COC(=O)C1=C(c2ccccc2)c2ccccc2S(=O)(=O)N1CC(=O)Nc1ccccc1C(F)(F)F,-8.07%,
COc1ccc(CNC(=O)c2ccc3c(c2)nc2n3CCOC2)c(OC)c1,1.96%,
CCOC(=O)C1=C(C)NC(SC)=NC1c1ccccc1 (configuration not stated),,2 µM (active)
COc1ccccc1NC(=O)C1=C(C)Nc2ncnn2C1c1ccc(C)o1 (configuration not stated),-42.2% [at 12.7 µM],
CC(C)NC(=O)NC(=O)CSc1nnc(-c2ccccc2F)n1N,12.1% [at 102 µM],
CC1(c2nnc(Cc3ccccc3)o2)CC(c2ccccc2F)=NO1 (configuration not stated),-2.28% [at 2.33 µM],
O=C(CCc1ccccc1)NCc1ccc2c(c1)CCN2C(=O)c1ccccc1,2.34%,
Cc1nc(C)c(C(=O)Nc2ccc(C)c(F)c2)o1,20.5% [at 12.7 µM],
CCn1c(CNC(=O)c2ccc(OC)c(OC)c2)nnc1SCC(=O)Nc1ccccc1,2.65% [at 102 µM],
CC(=O)N1CCCc2cc(S(=O)(=O)Nc3ccc(Cl)cc3F)ccc21,3.87%,
CN(C1CCS(=O)(=O)C1)S(=O)(=O)c1ccc2ccccc2c1 (configuration not stated),5.42% [at 102 µM],
CCOC(=O)CNC(=O)N1c2ccccc2Sc2ccccc21,20.2% [at 102 µM],
Cn1c(CNc2nc(-c3ccccc3)cs2)nnc1SCC(=O)c1ccccc1,,39.8 µM (active)
CCc1ccccc1NC(=O)CN(C)C(=O)COc1ccc(C)nc1[N+](=O)[O-],23%,
CCN(CC)S(=O)(=O)c1cc([N+](=O)[O-])ccc1N=Nc1c(O)n(C)c2ccccc12,-0.516%,
O=C(NNC(=O)c1cccnc1)Nc1ccccc1,-81.4% [at 2.33 µM],
Cc1ccc(S(=O)(=O)N2CCN(Cc3cccc(C)c3O)CC2)cc1,12.4%,
Cc1ccc(C)c(OCC(=O)Nc2sc3c(c2C#N)CCCC3)c1C,8.72%,
